# TRHR enhancer: TRH receptor (human) allosteric enhancement | P34981 | TRHR cells, fluo-8 calcium fluorescence, EC20 TRH enhancement | enhancement, % at 2 µM | 360,000 compounds, 0.66% hits | AID 493056; in the data active = enhancement above about 30%; note: 0% is about no effect
# Target sequence (P34981 whole entry, looked up): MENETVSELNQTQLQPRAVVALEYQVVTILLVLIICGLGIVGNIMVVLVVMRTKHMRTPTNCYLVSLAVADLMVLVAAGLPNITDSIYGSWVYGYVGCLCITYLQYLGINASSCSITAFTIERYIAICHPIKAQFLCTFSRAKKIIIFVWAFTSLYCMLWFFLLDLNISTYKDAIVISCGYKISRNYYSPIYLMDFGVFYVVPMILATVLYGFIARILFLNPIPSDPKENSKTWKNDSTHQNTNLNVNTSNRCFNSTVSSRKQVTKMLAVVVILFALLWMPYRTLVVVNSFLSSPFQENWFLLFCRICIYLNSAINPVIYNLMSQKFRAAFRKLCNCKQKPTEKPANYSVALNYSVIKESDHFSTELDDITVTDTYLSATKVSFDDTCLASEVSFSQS
#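 Enhancer read-out: after compound pinning and an initial kinetic agonist-mode read, an EC20 of TRH (10 nM final) was injected and fluo-8 calcium signal (Ex 480/Em 530) followed at 1 s/cycle for 100 cycles in TRHR-expressing cells.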
# D1 PAM: human D1 dopamine receptor positive modulation. P21728. HEK293 TREx D1 cells, calcium flux, dopamine EC20 potentiation. potentiation, % at 10 µM. 360,000 compounds, 0.036% hits. AID 504651; in the data active = potentiation above about 30%; note: 0% is about no effect
# TRHR ag: agonists of human TRH receptor; P34981; 360,000 compounds, 0.18% hits; TRHR cells, calcium flux fluo-8, FDSS agonist mode; activation, % at 2 µM; AID 493084; note: 0% is about no effect
#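 TRHR-expressing cells, plated overnight in medium with 10% serum, were loaded with fluo-8 calcium dye at room temperature. After a 10 s baseline, library compound was pin-added and calcium release was recorded kinetically (ex 480/em 530) as agonist response.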
# D1 antag: antagonists of human D1 dopamine receptor; HEK293 TREx D1 cells, calcium flux, dopamine EC80; hits give low values; P21728; 360,000 compounds, 3.2% hits; activity change, negative = inhibition, % at 10 µM; in the data active = activity change below about -30%; note: % is set by controls: 0 for no effect and ±100 for the full control effect
#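 Kinetic fluorescence of a calcium dye serves as the read-out. D1-expressing Hek293 Trex cells, induced overnight at 30 C, are exposed to compound for 180 s before an EC80 dopamine addition, then read 180 s further.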
# D1 agonist: agonists of human D1 dopamine receptor | P21728 | HEK293 T-REx D1 cells, calcium flux, agonist mode | activation, % at 2 µM | 360,000 compounds, 1% hits | AID 504660; note: 0% is about no effect
#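 Inducible HEK293 T-REx D1 cells, force-coupled to calcium signalling, were plated at 4000 cells/well with tetracycline and held overnight at 30 C. After no-wash calcium dye loading, compound-evoked calcium rise over 180 s flagged agonists.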
# Numbers without * were called inactive; / = no result shown; ! = not confirmed by another sample. The list is not random: actives were taken first. Their share in the collection is about 4.6%. Cut-off read from the data, not from the text of the source, unless noted: active = activation above about 30%; inactive = the rest.
SMILES,TRHR enhancer,D1 PAM,TRHR ag,D1 antag,D1 agonist
O=C(CCC(=O)Nc1ccccc1)N/N=C/c1ccco1,38.0*,1.1,-0.3,2.6,0.3
Cc1cccc2c1-c1sc(C(=O)NCCCN3CCCC(C)C3)cc1CO2 (stereo unspecified),0.0,-18.7,1.3,-51.2*,18.7
CC1CCN(CCCNC(=O)C2CCC(CNS(=O)(=O)c3cccc4nsnc34)CC2)CC1 (stereo unspecified),8.6,2.8,0.5,-5.5,0.3
CCOC(=O)C1=NN(c2ccccc2)C2C(=O)N(c3ccccc3OC)C(=O)C12 (stereo unspecified),-0.2,2.7,-1.2,11.3,5.0
Cc1ccc(NC(=O)Cn2cc(C(=O)C3CC3)c3ccccc32)c(C)c1,36.3*!,-2.5,0.8,0.4,-1.7
C=CCC(CC=C)(CNC(=O)C(=O)Nc1cccc(C(F)(F)F)c1)c1ccccc1,2.6,1.6,12.1,-0.6,30.1*
Cc1ccc(-c2nc3c(C)cccn3c2Nc2ccccc2C)s1,4.9,-3.0,7.0,8.9,2.5
CCOc1ccc(N=C2NC(=O)S/C2=C\c2ccc(N(C)C)cc2)cc1,-3.8,-3.9,15.0,1.4,81.5*
Cc1ccc(NC(=S)NCCSc2ccc(Cl)cc2)cc1,-6.1,-10.3,1.0,-37.2*,22.4
COc1nc(C)ccc1-c1noc(-c2ccccn2)n1,0.4,-5.5,0.0,-9.5,-1.5
CCCCCn1c(CCCNC(=O)c2cccc(C)c2)nc2ccccc21,7.8,2.5,0.6,16.6,4.4
C=CCOC(=O)C1=C(C)NC(SCC(=O)Nc2nccs2)=C(C#N)C1c1cccs1 (stereo unspecified),10.6,-21.8,-0.7,-75.5*,1.7
O=C(Nc1cccc(C(F)(F)F)c1)N1CCC(CN2CCCCCC2)CC1,11.5,2.4,0.4,-5.2,0.1
CCc1nnc2c(Nc3cccc(F)c3)nc3ccc(C(=O)c4ccccc4)cc3n12,-1.5,-2.4,0.7,-1.7,-0.2
CCOc1ccc(S(=O)(=O)N(CC)CC(=O)NCc2ccccn2)cc1C,2.9,-2.5,-1.3,-1.8,3.6
O=[N+]([O-])c1ccc2[nH]c(O)c(N=Nc3ccc(F)cc3)c2c1,-13.5,-3.2,-0.4,19.6,2.9
C/C(=N\NC(=S)NCc1ccccc1)c1ccc2c(c1)OCCO2,-1.0,-5.5,-0.9,-31.4*,8.5
CN1CCc2c(sc(NC(=O)c3ccc(S(=O)(=O)N4CCCCCC4)cc3)c2C(N)=O)C1,3.2,4.0,51.3*,14.6,18.5
Cc1ccc(Cn2ccc(NC(=O)CCSc3nc(-c4ccco4)cc(C(F)(F)F)n3)n2)cc1,39.4*,-3.1,1.2,5.3,3.8
CC(=O)c1ccc(NC(=O)C2=CC(c3ccc(C)cc3)=NS(=O)(=O)N2C)cc1,-2.0,-1.3,0.2,-45.6*,0.6
COc1ccc(CNC(=O)CN(CCC(C)C)S(=O)(=O)c2ccc3c(c2)OCCO3)cc1,-3.2,-3.0,0.9,-32.3*,4.5
COc1ccc(Cn2cc3c(-c4ccc(F)cc4)nnc-3c3cc(OC)c(OC)cc32)cc1,19.5,1.7,-0.1,64.7,19.9
Cc1ccc(-n2ncc3c(Nc4cccc(C)c4C)ncnc32)cc1,-5.5,-3.0,0.2,-32.4*,-2.3
O=c1c2cc(NC(=S)NCCCN3CCC(Cc4ccccc4)CC3)ccc2nc2n1CCCCC2,13.4,-9.4,2.6,-41.2*,46.1*
CN(C)S(=O)(=O)c1ccc2c(c1)c(=O)c(C(=O)N1CCN(c3cccc(Cl)c3)CC1)cn2C,-4.7,10.8,-0.1,13.5,1.5
SMILES,TRHR enhancer,D1 PAM,TRHR ag,D1 antag,D1 agonist
Cc1sc2nc(SCC(=O)N3CCCC3)[nH]c(=O)c2c1C,0.0,17.8,-0.3,-33.5*,-2.3
O=S(=O)(NCc1c(Cl)cccc1Oc1ccccc1)c1ccc(F)cc1,-6.5,-4.2,4.4,-34.1*,28.6
CCS(=O)(=O)c1nc(S(=O)(=O)c2ccc(C)cc2)c(NCCN2CCOCC2)s1,11.1,5.5,0.0,-0.9,1.6
Cc1ccc(NS(=O)(=O)c2ccc(NC(=O)C3CCCO3)cc2)cc1 (stereo unspecified),9.8,-3.6,-0.8,-0.2,38.7*
CCNC(=S)N(CCc1c(C)[nH]c2ccc(Cl)cc12)Cc1cccnc1,18.2,-6.2,-1.1,-43.1*,6.2
O=C(Cn1cccn1)N1CCCC(N2CCN(c3cccc(C(F)(F)F)c3)CC2)C1 (stereo unspecified),0.3,-2.3,0.3,6.2,2.5
NNC(=O)CNC(c1ccccc1)c1cc(Br)ccc1NC(=O)c1ccc(Br)cc1 (stereo unspecified),2.7,-8.4,-1.0,2.9,17.1
Cc1cccc(-n2ncc(C(=O)NCc3ccccn3)c2C2CCN(C(=O)OC(C)(C)C)CC2)c1,-4.5,-1.2,-0.9,3.8,1.5
COc1ccnc(Oc2ccc(Cl)cc2)c1C#N,-6.9,-6.7,-0.4,-34.6*,0.4
CN(C)/C=C1\SC(=S)N(c2ccc(Br)cc2)C1=O,3.2,-2.1,18.7,-15.2,41.1*
O=C(Nc1ccc(N2CCCC2)c(Cl)c1)c1ccco1,-10.2,-3.9,-1.3,-9.8,-0.2
CC(C)(c1ccccc1)c1ccc(OCC(O)CN2CCCC2)cc1 (stereo unspecified),2.3,-6.8,3.2,-24.4,25.2
Oc1[nH]c2ccc(Br)cc2c1N=Nc1ccc(F)cc1,-3.5,-14.0,22.0,11.9,56.4*
COCCNC(=O)c1ccc(CN2CCC(Cc3ccccc3)CC2)cc1,6.6,-9.2,0.9,-30.5*,3.1
CCOc1ccc(NC(=O)Cn2c(=O)n(CCc3ccccc3)c(=O)c3c4c(sc32)CCCC4)cc1,10.7,-1.9,1.1,-35.8*,-1.4
COc1ccc(CCNC(=O)CCc2cn(Cc3ccc(F)cc3)c3ccccc23)cc1OC,10.3,-3.7,-1.3,-12.7,9.4
COc1ccc(-n2nc(C(=O)NCC(=O)NCC3COc4ccccc4O3)c3ccccc3c2=O)c(OC)c1 (stereo unspecified),33.2*,-7.9,0.4,15.1,2.1
N#Cc1nc(Nc2cc(F)cc(F)c2)nc(NC2CCCC2)n1,0.7,-3.1,1.7,-17.5,9.1
Cc1ccc2c(C)c(C(=O)N(Cc3ccc(N(C)C)cc3)Cc3ccco3)oc2c1C,2.1,1.2,-0.3,13.3,2.2
Cc1c(Cl)ccc2c1NC(=O)[C@]21N[C@@H](Cc2ccccc2)[C@H]2C(=O)N(c3ccc(F)cc3)C(=O)[C@H]21,4.5,16.3,-0.8,-1.1,33.6*
Cc1ccc(C2C(C(=O)c3ccco3)=C(O)C(=O)N2c2ncccn2)cc1 (stereo unspecified),-1.7,-2.7,0.7,-7.3,4.2
CCc1ccc(-n2c(=O)c3sc4ccccc4c3n(CC(=O)N(CC)Cc3ccccc3)c2=O)cc1,-7.6,2.2,0.0,-7.0,4.5
COCCNC(=O)C1CC2Cn3c(nc4cc5ccccc5cc43)C2N1C (stereo unspecified),-4.6,5.5,-0.7,20.0,0.6
CCC(C)c1ccccc1OCCCNC1CCCC1 (stereo unspecified),1.8,1.7,3.5,-33.5*,38.7*
COc1ccc(-c2nc(CSCC(=O)NCCC(C)C)c(C)o2)cc1OC,1.1,-1.6,0.2,7.1,-1.0
